# Compound activity deposited in PubChem BioAssay by several laboratories.
# SENP8 block-1 = blocks the human protease SENP8. Q96LD8. purified SENP8, Z-RLRGG-aminoluciferin cleavage, luminescence. inhibition, % at 10 µM. hit rate 1.2% among 330,000; in the data active = inhibition above about 50%
# EBI2 antag = antagonists of human EBI2 receptor; EBI2 beta-arrestin recruitment, luminescence, 7a,25-OHC stimulated; inhibition, % at 5 µM; hit rate 0.81% among 360,000; in the data active = inhibition above about 38%;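 note: enzyme fragment complementation signal reports receptor beta-arrestin coupling in cells; 0% = agonist plus DMSO wells and 100% = wells without agonist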
# AHR act = activates the human aryl hydrocarbon receptor; P35869; AHR-responsive luciferase reporter cells, luminescence; activation, % at 5 µM; hit rate 2.5% among 320,000; AID 2796; in the data active = activation above about 47%;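 note: 0% = vehicle wells and 100% = reference agonist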
# SENP8 block-2 = blocks human SENP8 cleavage of Nedd8 substrate | Q96LD8 | AID 602440 | hit rate 0.64% among 360,000 | inhibition, % at 20 µM | recombinant SENP8, Nedd8 substrate fluorescence; in the data active = inhibition mostly above about 40%, no sharp cut-off; inactive = mostly below about 27%
# SENP6 block = inhibitors of human SENP6 protease. Q9GZR1. Recombinant SENP6 catalytic domain, aminoluciferin luminescence. inhibition, % at 10 µM. hit rate 1.8% among 330,000. AID 2599;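 active = inhibition above about 50% at the single tested dose, limit read from the data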;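 note: plate controls were DMSO wells with enzyme for no effect and DMSO wells lacking enzyme for full effect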
# SENP7 inh = SENP7 protease inhibition; hit rate 1.5% among 330,000; inhibition, % at 5 µM; AID 434973; recombinant SENP7, Z-RLRGG-aminoluciferin luminescence, 40 min;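 active = inhibition above about 50% at the single test dose, limit read from the data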;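 note: plate controls were DMSO with enzyme for no effect and no enzyme buffer wells for full effect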
# AHR act confirm = human AHR activation, confirmation. hit rate 87% among 2,300. AID 2845. shares compounds with AHR act. human cells, AHR-responsive luciferase reporter, luminescence. activation, % at 9 µM; in the data active = activation above about 49%;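 note: HepG2 hepatoma cells carrying a DRE-driven firefly luciferase reporter; 0% = vehicle wells and 100% = reference agonist wells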
# PXR act counter = activates human PXR in AHR activator counter-screen; shares compounds with AHR act; cell-based PXR reporter, luciferase luminescence; activation, % at 11.6 µM; hit rate 88% among 2,300; in the data active = activation above about 11%;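 note: human hepatoma DPX-2 cells expressing full-length human PXR; 0% = DMSO and 100% = reference agonist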
# Target sequence (O75469 whole entry, looked up): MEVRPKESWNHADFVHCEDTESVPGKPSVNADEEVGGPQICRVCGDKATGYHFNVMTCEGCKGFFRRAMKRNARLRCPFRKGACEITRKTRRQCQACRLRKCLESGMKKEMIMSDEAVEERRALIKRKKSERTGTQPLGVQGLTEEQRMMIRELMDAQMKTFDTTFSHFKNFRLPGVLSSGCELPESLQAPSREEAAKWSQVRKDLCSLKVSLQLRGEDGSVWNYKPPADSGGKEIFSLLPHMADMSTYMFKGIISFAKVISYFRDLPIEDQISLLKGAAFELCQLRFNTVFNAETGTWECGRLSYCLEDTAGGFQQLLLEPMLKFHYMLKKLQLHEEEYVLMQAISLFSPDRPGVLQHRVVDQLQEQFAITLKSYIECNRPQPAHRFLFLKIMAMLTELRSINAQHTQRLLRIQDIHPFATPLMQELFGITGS
# * hit, by the source's call; / = not tested or not shown. The list is not random: actives were taken first. Their share in the collection is about 5%.
SMILES,SENP8 block-1,EBI2 antag,AHR act,SENP8 block-2,SENP6 block,SENP7 inh,AHR act confirm,PXR act counter
Cc1oc2c(cc(NS(=O)(=O)c3cccs3)c3ccccc32)c1C(=O)OC(C)C,-2,3,92*,22,0,-3,92*,162*
Cc1cccc(NC(=S)N/N=C/c2ccc3c(c2)OCO3)c1,0,21,94*,-16,2,9,71*,87*
O=C(Nc1ccc(SC(F)F)cc1)c1ccc(F)cc1,29,3,-1,13,27,40,/,/
CC1(c2ccc(Cl)cc2)NC(=O)CS1 (stereo unspecified),-4,-11,-1,8,-8,-11,/,/
Cc1ccc([C@@H]2CC(=O)[C@@H]3CN(S(=O)(=O)c4ccc(C)cc4)[C@H](c4ccccc4)C[C@@H]3N2S(=O)(=O)c2ccc(C)cc2)cc1,/,1,/,8,/,/,/,/
CCCNC(=O)C1(C)CCN1C(=O)Cc1ccc(C(C)C)cc1 (stereo unspecified),/,-4,/,13,/,/,/,/
C/C(=N\OC(=O)c1c(-c2c(F)cccc2Cl)noc1C)c1nccs1,1,-1,-2,16,0,-10,/,/
Cc1ccccc1C=O,10,-6,-2,5,-9,-2,/,/
NNC(=S)NCc1ccc2c(c1)OCO2,-10,1,12,20,-28,-1,/,/
C=CCOC(=O)c1c(C)nc2cc3c(cc2c1C)OCO3,-15,-5,108*,-188,-22,-5,56*,53*
COCCN(CCOC)c1nc(-c2ccc(Cl)cc2)nc2ccccc12,1,14,118*,-54,0,-1,83*,70*
Cn1c(CNc2ccc(Cl)cc2)nnc1SCc1ccccc1,0,16,101*,5,-4,10,44,141*
Cc1nc(-c2cccnc2)sc1C(=O)Nc1ccc(C(F)(F)F)cc1,-6,22,95*,4,-14,-7,61*,10*
Cc1ccc(CCNC(=O)C2CCN(S(=O)(=O)c3cccc4nonc34)CC2)cc1,-3,1,0,7,-4,5,/,/
COc1ccc(-c2cn3cccnc3n2)cc1NC(=O)C(C)Oc1ccccc1 (stereo unspecified),-7,-6,22,-336,-2,-7,/,/
Cc1nc(N)nc(Nc2ccc(Cl)cc2)c1Br,-2,-1,92*,-10,2,-7,99*,/
CC(C)NC(=O)C1(C)CSCC(=O)N1C1CCN(Cc2ccccc2)CC1 (stereo unspecified),/,-2,/,15,/,/,/,/
Cc1ccc(NC(=O)Nc2ccc3c(c2)OCO3)c(Br)c1,-3,-3,20,-3,-9,6,/,/
Cc1cccc(NC(=O)c2cc(C)nc3ccccc23)c1,-15,-8,20,17,1,-7,/,/
O=C(N=Nc1c(O)[nH]c2ccccc12)c1ccc2c(c1)OCO2,46,-20,95*,26,66*,91*,65*,21*
Cc1cc(Cl)ccc1C(O)c1ncc(-c2ccc(Cl)cc2)[nH]1 (stereo unspecified),/,1,/,-2,/,/,/,/
O=c1c2[nH]c3cccc(Cl)c3c2ncn1Cc1ccncc1,2,2,84*,-36,-15,-8,74*,19*
Cn1nc(-c2ccc(Cl)cc2)c2cc(C(=O)N3CCN(c4ccccc4)CC3)sc21,6,15,101*,-74,-6,-9,74*,34*
Clc1ccc(CCNc2nc3ccccc3n3nnnc23)cc1,1,-3,5,-375,-3,8,/,/
COc1ccc(NC(=O)c2oc3ccccc3c2NC(=O)C2CCCO2)cc1OC (stereo unspecified),7,3,0,-16,2,2,/,/
SMILES,SENP8 block-1,EBI2 antag,AHR act,SENP8 block-2,SENP6 block,SENP7 inh,AHR act confirm,PXR act counter
COc1ccccc1C1CCN(C(=O)c2ccccc2)CC1,8,-29,0,13,7,-5,/,/
Cc1ccc(Nc2cc(C)nc3nc(C)nn23)cc1,9,0,124*,12,13,-2,14,9
c1cnc2c(OCc3nc4ccccc4[nH]3)cccc2c1,-8,3,110*,2,3,13,149*,110*
COc1ccc(C2NC(=S)N3C(c4ccc(OC)cc4)NC(=S)N23)cc1 (stereo unspecified),2,4,-2,20,35,3,/,/
Cn1cnc([N+](=O)[O-])c1Oc1cccc2ccccc12,-4,-49,82*,-21,-20,-6,82*,21*
CCOn1c(SCC)nc2ccccc2c1=O,-5,0,1,9,-12,1,/,/
O=C(Nc1ccccc1)c1cc(C2COCCN2C(=O)c2cccs2)on1 (stereo unspecified),/,-7,/,8,/,/,/,/
Cc1ccc(C)c(OCCSc2nnc(-c3cccnc3)n2N)c1,-5,0,94*,12,-15,-7,66*,30*
Cc1ccc2c(c1)Oc1ccc([N+](=O)[O-])cc1C(=O)N2,2,1,88*,20,-11,-5,82*,68*
Cc1c(C(=O)NCc2ccccc2CN2CCCC2)oc2ccc(F)cc12,-11,-2,124*,14,-9,-6,112*,76*
CCN(CC)c1nc(-c2ccccc2)nc2ccccc12,-5,-10,108*,-20,6,-19,78*,91*
Cc1ccccc1OCC(=O)N(Cc1ccco1)c1c(N)n(Cc2ccccc2)c(=O)[nH]c1=O,7,-8,2,-20,2,0,/,/
COc1nc(OC)nc(Oc2ccc([N+](=O)[O-])cc2Cl)n1,0,-3,6,4,5,7,/,/
CC(=O)/C(=N/Nc1ccc(Br)cc1)Sc1cccc2cccnc12,-6,-3,125*,16,-3,11,116*,180*
O=c1[nH]c(Sc2ccc([N+](=O)[O-])cc2[N+](=O)[O-])nc2ccccc12,-5,-4,88*,29,8,12,41,26*
Nc1c2c(nc3ccccc13)N(c1ccccc1)CC2,-4,6,143*,-355,-22,-2,105*,22*
CCc1ccc(C(=O)CN(C#N)c2nc(C)cc(C)n2)cc1,0,14,85*,19,15,-2,63*,19*
Cc1ccc(NC(=O)Nc2cnc3ccccc3c2)cc1,-13,3,93*,-7,3,9,104*,22*
COCCCNc1nc(-c2ccncc2)nc2ccccc12,0,-1,88*,-126,-3,11,103*,56*
c1ccc(-c2nc3ccccc3c3nncn23)cc1,-2,-13,97*,17,-9,-3,123*,20*
CCCS(=O)(=O)Nc1c(OC)ccc2c1c(C(=O)OCC)c(C)n2C,-4,0,85*,10,-16,12,74*,119*
